The values that follow come from PubChem BioAssay (NCATS).

Experiment [1] can be described thus: Stat Signaling Pathway (AID 446; active = well fitted curve in either direction with a large enough effect, not every such curve was filed as active;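 also: ME-180 cervical cancer cells given 40 pM IL-6 alongside compound; SIE-controlled beta-lactamase reporter measured as 460/530 nm FRET emission ratio; % is scaled to controls: 0 for no effect and ±100 for the full control effect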). Put shortly: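 ME-180 cells carrying a SIE-driven beta-lactamase reporter are stimulated with 40 pM IL-6 for 5 h at 37C in the presence of compound. The 460/530 nm FRET substrate ratio is read after 2.5 h at RT. Data are normalised to 300 pM IL-6 and to 125 nM JAK inhibitor controls.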
The target of experiment [2] is Glucocorticoid receptor (Homo sapiens) (UniProt P04150). The experiment is described as follows: GR-GFP Redistribution (AID 450;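 active = compounds whose dose series gives a full or clear partial fitted curve of increased nuclear translocation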; also: potency is read from the fitted curve at half-maximal effect). The settings on record: U2OS GR-GFP nuclear translocation, laser cytometry, 2 h.
Sequence of Glucocorticoid receptor (Homo sapiens) (P04150 whole entry, looked up): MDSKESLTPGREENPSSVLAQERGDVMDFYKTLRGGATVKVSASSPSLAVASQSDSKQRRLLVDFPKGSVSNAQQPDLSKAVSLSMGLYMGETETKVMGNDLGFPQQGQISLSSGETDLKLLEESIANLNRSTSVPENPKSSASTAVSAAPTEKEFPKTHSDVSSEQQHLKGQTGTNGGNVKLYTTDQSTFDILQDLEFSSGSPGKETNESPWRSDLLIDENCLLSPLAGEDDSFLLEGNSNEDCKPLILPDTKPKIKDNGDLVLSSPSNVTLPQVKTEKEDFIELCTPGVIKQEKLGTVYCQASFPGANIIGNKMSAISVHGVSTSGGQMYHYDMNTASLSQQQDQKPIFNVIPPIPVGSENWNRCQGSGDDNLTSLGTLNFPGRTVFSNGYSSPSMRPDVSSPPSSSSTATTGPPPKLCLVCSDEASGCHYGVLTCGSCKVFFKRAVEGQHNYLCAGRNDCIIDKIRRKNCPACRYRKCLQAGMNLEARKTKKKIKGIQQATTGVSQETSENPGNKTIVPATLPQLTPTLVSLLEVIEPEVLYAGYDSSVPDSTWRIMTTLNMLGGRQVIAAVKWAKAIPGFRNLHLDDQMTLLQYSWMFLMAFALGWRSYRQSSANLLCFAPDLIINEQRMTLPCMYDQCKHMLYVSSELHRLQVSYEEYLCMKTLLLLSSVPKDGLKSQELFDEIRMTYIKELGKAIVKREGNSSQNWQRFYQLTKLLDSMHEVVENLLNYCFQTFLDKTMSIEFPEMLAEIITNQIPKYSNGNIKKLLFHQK
For experiment [3] the target is unchanged. The experiment is described as follows: GR-EFC Redistribution (AID 451; calls by dose curve; also: potency is read from the fitted curve at half-maximal effect). The settings on record: CHO-K1 GR-EFC translocation, beta-gal luminescence, 2 h. In short, it runs like this:
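Translocation of GR-ED fusion to nuclear EA restores b-gal, read by luminescence after 1 h room-temperature detection. Engineered CHO-K1 biosensor cells, 1,000/well, exposed 2 h at 37 C to titrations up to 46 uM final.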

The target of experiment [4] is Ubiquitin carboxyl-terminal hydrolase 1 (Homo sapiens) (UniProt O94782). The experiment is described as follows: Inhibitors of USP1/UAF1: Pilot qHTS (AID 504865).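 Also: rhodamine fluorescence freed from ubiquitin-rhodamine substrate followed over time; top concentration of the series differs between compounds; % is scaled to controls: 0 for no effect and ±100 for the full control effect; nearly all actives have a fitted effect of over 35% in size.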 Put shortly:
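Kinetic fluorescence assay: 1nM USP1/UAF1, 15 min compound preincubation, then 150nM Ub-Rho; 480/540 nm.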
Background: qHTS replaces the single test concentration by a dilution series.

Experiment [5] in a line: HepG2 viability counterscreen (readout 2: ATP content) against the NCATS DSHEA and TCM libraries (AID 1794840).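 Also: HepG2 cells exposed to substances for about 24 h; 0% is about no effect.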 In short, it runs like this: (§1)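 Cytotoxicity was assessed in HepG2 cells plated at 1,000 cells/well and exposed for about 24 hours to a concentration series. Protease activity and ATP content were measured sequentially in each well.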
The nature of experiment [6]: HepG2 viability counterscreen (readout 1: protease activity) against the NCATS DSHEA and TCM libraries (AID 1794841).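 Also: cells exposed to compounds for about 24 h before the protease read; 0% is about no effect.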 Put shortly: as §1
In general terms: The purpose of a counterscreen is to sort out artefacts and off-target activity.

In experiment [7] the target is Cytochrome P450 3A4 (Homo sapiens) (UniProt P08684). The experiment is described as follows: qHTS for inhibitors of CYP3A4 against the NCATS DSHEA and TCM libraries (AID 1919971). Also: potency is read from the fitted curve at half-maximal effect. Put shortly: (§2)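 Luminescent P450-Glo format: compounds preincubated 15 min with enzyme and luciferin substrate, reaction run 30-45 min after NADPH regeneration solution. Intraplate controls: ketoconazole for CYP3A4 and CYP2C19, sulfaphenazole for CYP2C9.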
Sequence of Cytochrome P450 3A4 (Homo sapiens) (P08684 whole entry, looked up): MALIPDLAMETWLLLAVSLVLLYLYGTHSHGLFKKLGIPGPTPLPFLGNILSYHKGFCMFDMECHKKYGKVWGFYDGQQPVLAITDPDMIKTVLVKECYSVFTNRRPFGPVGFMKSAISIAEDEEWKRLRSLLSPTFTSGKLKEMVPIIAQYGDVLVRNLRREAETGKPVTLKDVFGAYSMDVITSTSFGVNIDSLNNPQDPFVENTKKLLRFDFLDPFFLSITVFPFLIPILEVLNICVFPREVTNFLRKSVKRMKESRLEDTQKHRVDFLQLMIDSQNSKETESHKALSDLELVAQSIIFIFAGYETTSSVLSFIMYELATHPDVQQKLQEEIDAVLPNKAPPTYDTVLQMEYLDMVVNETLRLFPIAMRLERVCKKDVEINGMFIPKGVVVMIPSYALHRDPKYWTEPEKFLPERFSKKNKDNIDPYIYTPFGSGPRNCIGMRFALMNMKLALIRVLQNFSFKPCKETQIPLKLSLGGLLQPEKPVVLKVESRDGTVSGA

Experiment [8] deals with Cytochrome P450 2C9 (Homo sapiens) (UniProt P11712). The experiment is described as follows: qHTS for inhibitors of CYP2C9 against the NCATS DSHEA and TCM libraries (AID 1919973). Also: potency is read from the fitted curve at half-maximal effect. In short, it runs like this:
as §2

The target in experiment [9] is Cytochrome P450 2C19 (Homo sapiens) (UniProt P33261). The experiment is described as follows: qHTS for inhibitors of CYP2C19 against the NCATS DSHEA and TCM libraries (AID 1919974).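 Also: luminescence from luciferin released by CYP2C19 oxidation of a pro-luciferin substrate.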 Also: potency is read from the fitted curve at half-maximal effect. Put shortly: as §2
Sequence of Cytochrome P450 2C19 (Homo sapiens) (P33261 whole entry, looked up): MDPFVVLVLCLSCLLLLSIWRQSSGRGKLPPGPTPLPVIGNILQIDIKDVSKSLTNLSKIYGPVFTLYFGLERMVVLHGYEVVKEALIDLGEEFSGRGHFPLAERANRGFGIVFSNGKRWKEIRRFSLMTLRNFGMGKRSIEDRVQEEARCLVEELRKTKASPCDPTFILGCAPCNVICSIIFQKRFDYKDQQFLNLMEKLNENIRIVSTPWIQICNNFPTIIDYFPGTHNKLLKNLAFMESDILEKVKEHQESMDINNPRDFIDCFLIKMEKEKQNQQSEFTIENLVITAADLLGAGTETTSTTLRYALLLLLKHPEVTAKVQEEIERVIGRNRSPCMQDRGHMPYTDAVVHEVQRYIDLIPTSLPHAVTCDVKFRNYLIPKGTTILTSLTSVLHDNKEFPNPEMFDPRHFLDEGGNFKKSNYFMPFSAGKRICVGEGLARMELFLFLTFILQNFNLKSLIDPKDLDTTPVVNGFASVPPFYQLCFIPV
Experiment [10] in a line: KB-3-1 P-gp reporter qHTS against the NCATS DSHEA and TCM libraries (AID 1919975). Also: 0% is about no effect. In short, it runs like this: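 72 h exposure of KB-3-1 cells (DMEM, 10% FBS) to DSHEA/TCM samples, concentration-response; cell viability measured as CellTiter-Glo luminescence after 30 min at room temperature.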
Experiment [11] can be described thus: qHTS Counterscreen for compound interference against the NCATS DSHEA and TCM libraries (AID 1919978). Also: % of control where 0% means no effect. The conditions noted are these: firefly luciferase detection reagent interference, luminescence. In short, it runs like this: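 Read-out is luminescence after 30 min at RT with luciferin detection reagent. Before that, compounds (19.5 nM to 39.8 uM final) sat 15 min at RT with 1 uM D-luciferin or 100 mM potassium phosphate buffer. PTC124 served as intraplate control.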

Experiment [12] in a line: Dual reporter qHTS for agonist of Pregnane X Receptor (hPXR) against the NCATS DSHEA and TCM libraries: Fluorescence readout (AID 1920058). Also: 0% is about no effect. Put shortly:
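hPXR-Luc HepG2 cells, 2000/well in charcoal-stripped serum, attached 5 h, dosed for ~24 h at 37 °C. Fluorescence read is CellTiter-Fluor viability (Ex/Em 405/540 nm); rifampicin positive, tetraoctyl ammonium bromide (92 µM) cytotoxicity controls.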

Experiment [13] addresses Nuclear receptor subfamily 1 group I member 2 (Homo sapiens) (UniProt O75469). The experiment is described as follows: Dual reporter qHTS for agonist of Pregnane X Receptor (hPXR) against the NCATS DSHEA and TCM libraries: Luminescence readout (AID 1920059). Also: 0% is about no effect. In short, it runs like this: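 Luminescent PXR reporter read (ONE-Glo) after a CellTiter-Fluor viability read, following 24 h, 37C treatment of HepG2 cells stably carrying hPXR-Luc.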

The target is the same in experiment [14]. The experiment is described as follows: Dual reporter qHTS for antagonist of Pregnane X Receptor (hPXR) against the NCATS DSHEA and TCM libraries: Luminescence Readout (AID 1920060).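 Also: HepG2 cells carrying hPXR luciferase reporter stimulated with rifampicin at 2 µM; 0% is about no effect.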 In short, it runs like this: (§3)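 hPXR-Luc HepG2 cells exposed 24 h at 37 C to compounds with 2 uM rifampicin in antagonist mode; luciferase luminescence measured by ONE-Glo, with CellTiter-Fluor viability read beforehand.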

A short description of experiment [15]: Dual reporter qHTS for antagonist of Pregnane X Receptor (hPXR) against the NCATS DSHEA and TCM libraries: Fluorescence Readout (AID 1920061). Also: 0% is about no effect. In short, it runs like this: as §3
Experiment [16] deals with Mitogen-activated protein kinase 10 (Mus musculus) (UniProt Q61831). The experiment is described as follows: JNK3 AlphaScreen Assay (AID 530; active = well fitted curve in either direction with a large enough effect, not every such curve was filed as active;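 also: kinase came from lysate of stimulated human HepG2 cells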; also: potency is read from the fitted curve at half-maximal effect). Put shortly: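 Compound titrations were preincubated 15 minutes at room temperature with substrate, antibody and pre-activated JNK3-containing HepG2 lysate. Reactions were started with 10 uM ATP and stopped with EDTA-containing bead buffer for AlphaScreen detection.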
On the technique in general: In Alpha technology, singlet oxygen from a donor bead excites a nearby acceptor bead.

Experiment [17] can be described thus: Viability counterscreen for agonist of constitutive androstane receptor (CAR) against the NCATS DSHEA and TCM libraries (AID 1794838).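 Also: HepG2 cells with CYP2B6 reporter and hCAR plus 0.75 µM PK11195 antagonist; 0% is about no effect.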 In short, it runs like this:
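In agonist mode, PK11195 is added at 0.75 uM final to HepG2-CYP2B6-hCAR cells dosed with test substances. Cultures incubate 24 h at 37C before a protease-based fluorogenic viability readout.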

The target in experiment [18] is Cytochrome P450 2D6 (Homo sapiens) (UniProt P10635). The experiment is described as follows: qHTS for inhibitors of CYP2D6 against the NCATS DSHEA and TCM libraries (AID 1919972). Also: % is scaled to controls: 0 for no effect and ±100 for the full control effect. In short, it runs like this: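 Luminescent P450-Glo read-out of CYP2D6 turnover of a luciferin substrate after NADPH-driven reaction of 30-45 min at room temperature. Compounds were first preincubated 15 min with enzyme at titrated concentrations; quinidine was the intraplate control.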
Sequence of Cytochrome P450 2D6 (Homo sapiens) (P10635 whole entry, looked up): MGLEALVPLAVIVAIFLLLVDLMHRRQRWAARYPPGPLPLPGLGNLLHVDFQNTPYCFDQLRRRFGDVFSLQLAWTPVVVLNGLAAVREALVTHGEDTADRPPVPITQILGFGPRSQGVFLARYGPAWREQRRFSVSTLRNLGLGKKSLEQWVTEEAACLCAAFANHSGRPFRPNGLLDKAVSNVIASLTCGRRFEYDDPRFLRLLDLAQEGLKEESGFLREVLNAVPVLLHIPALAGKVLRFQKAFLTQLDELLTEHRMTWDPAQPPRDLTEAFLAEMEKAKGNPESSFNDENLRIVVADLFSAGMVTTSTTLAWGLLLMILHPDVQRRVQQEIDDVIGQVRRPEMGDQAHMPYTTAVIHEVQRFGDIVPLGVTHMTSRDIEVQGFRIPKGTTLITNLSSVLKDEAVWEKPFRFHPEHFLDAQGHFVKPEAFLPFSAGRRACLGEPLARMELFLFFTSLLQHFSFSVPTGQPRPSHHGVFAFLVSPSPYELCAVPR

For experiment [19], the target named is Cytochrome P450 1A2 (Homo sapiens) (UniProt P05177). The experiment is described as follows: qHTS for inhibitors of CYPIA2 against the NCATS DSHEA and TCM libraries (AID 1919976). Also: potency is read from the fitted curve at half-maximal effect. Put shortly: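 Human CYP1A2 with pro-luciferin substrate (typically 100 mM KPO4), 15 min preincubation with compound, then 1x NADPH regeneration for 30-45 min at room temperature in the dark. Luciferin quantified by luciferase luminescence; furafylline intraplate control.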
Sequence of Cytochrome P450 1A2 (Homo sapiens) (P05177 whole entry, looked up): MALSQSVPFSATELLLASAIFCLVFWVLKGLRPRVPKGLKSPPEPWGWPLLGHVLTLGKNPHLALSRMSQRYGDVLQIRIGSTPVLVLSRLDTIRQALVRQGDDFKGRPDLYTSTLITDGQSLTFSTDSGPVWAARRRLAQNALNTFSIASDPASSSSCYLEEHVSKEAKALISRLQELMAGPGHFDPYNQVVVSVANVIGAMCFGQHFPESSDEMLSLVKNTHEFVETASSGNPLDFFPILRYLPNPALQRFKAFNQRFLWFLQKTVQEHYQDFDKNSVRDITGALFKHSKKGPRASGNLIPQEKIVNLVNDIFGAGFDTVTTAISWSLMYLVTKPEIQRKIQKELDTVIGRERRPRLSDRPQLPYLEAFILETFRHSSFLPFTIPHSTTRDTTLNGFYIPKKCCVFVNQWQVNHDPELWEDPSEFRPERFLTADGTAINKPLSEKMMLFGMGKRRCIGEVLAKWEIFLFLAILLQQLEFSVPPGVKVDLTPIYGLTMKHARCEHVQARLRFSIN

The nature of experiment [20]: Viability counterscreen for antagonist of constitutive androstane receptor (CAR) against the NCATS DSHEA and TCM libraries (AID 1794837).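 Also: compound exposure lasted 24 h before viability reading; 0% is about no effect.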 In short, it runs like this: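 Fluorescence from CellTiter-Fluor reports live-cell protease activity in HepG2-CYP2B6-hCAR cells treated for 24 h with substances alongside 48 uM CITCO.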

Unmarked numbers belong to inactive results. Records with an inconclusive call do not appear. Active and inactive are the calls of the source. Unless noted, calls follow the shape of the dose curve; as a rule, active = well fitted curve in the direction sought with a large enough effect; inconclusive = small, poorly fitted or top-dose-only effect, or another doubt; inactive = no such curve, though single readings can be large; an effect the other way counts as inactive or inconclusive.

Sequence of Cytochrome P450 2C9 (Homo sapiens) (P11712 whole entry, looked up): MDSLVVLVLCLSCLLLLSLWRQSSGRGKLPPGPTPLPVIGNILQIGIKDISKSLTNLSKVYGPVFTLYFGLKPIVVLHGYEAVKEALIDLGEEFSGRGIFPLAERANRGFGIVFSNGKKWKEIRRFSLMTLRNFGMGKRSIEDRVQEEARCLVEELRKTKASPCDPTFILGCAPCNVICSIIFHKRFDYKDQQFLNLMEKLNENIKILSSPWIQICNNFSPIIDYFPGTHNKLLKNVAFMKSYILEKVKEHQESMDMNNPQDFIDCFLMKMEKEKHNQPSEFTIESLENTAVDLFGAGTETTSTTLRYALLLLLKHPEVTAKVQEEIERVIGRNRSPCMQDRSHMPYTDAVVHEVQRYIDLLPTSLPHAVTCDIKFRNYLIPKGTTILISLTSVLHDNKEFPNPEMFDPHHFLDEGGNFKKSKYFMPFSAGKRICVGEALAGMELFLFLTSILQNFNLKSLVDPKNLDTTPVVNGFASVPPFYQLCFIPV
Sequence of Nuclear receptor subfamily 1 group I member 2 (Homo sapiens) (O75469 whole entry, looked up): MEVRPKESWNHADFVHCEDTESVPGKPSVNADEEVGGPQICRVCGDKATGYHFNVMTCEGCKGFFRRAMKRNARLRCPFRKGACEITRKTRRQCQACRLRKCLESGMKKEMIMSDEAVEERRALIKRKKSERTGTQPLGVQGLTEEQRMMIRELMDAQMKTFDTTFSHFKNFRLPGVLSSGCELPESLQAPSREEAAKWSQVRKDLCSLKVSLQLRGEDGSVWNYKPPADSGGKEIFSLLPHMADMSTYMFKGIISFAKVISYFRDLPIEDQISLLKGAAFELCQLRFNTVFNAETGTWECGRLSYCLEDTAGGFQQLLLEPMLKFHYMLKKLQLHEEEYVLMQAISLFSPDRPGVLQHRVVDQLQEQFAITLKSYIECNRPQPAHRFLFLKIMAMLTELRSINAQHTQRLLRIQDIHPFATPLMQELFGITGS
Sequence of Ubiquitin carboxyl-terminal hydrolase 1 (Homo sapiens) (O94782 whole entry, looked up): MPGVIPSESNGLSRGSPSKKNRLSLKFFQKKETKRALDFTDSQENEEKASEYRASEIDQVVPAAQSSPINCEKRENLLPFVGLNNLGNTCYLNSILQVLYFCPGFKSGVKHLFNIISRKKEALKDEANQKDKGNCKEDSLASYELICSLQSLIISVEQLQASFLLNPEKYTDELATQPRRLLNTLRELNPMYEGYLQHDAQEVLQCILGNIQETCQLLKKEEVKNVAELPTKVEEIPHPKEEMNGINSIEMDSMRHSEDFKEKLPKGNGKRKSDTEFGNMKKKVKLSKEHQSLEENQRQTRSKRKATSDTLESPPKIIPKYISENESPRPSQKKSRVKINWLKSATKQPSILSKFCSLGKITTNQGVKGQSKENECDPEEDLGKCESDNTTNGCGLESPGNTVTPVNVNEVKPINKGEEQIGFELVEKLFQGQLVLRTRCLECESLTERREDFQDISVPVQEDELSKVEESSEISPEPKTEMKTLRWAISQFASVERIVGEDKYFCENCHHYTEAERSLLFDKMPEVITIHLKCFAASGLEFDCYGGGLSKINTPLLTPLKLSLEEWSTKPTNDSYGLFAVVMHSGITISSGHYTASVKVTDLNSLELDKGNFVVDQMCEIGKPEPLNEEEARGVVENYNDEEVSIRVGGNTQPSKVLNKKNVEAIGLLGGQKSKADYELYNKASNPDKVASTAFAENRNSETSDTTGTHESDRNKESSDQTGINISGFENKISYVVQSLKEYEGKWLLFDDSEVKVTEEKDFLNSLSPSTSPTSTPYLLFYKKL

For `COc1ccc2[nH]cc(CCNc3ncncc3-c3ccccc3C(F)(F)F)c2c1`, in experiment [1], the call was inactive. Besides, the Potency in [2] and in experiment [3] was more than 46 µM each time. Moreover, the Potency entry in experiment [4] was “inactive”.

On to `CCCCC/C=C/C/C=C/CCCCCCCC(=O)O`, for which the molecule was called inactive in [5], in experiment [6], in experiment [10], in experiment [12], in experiment [14] and in experiment [15]. Besides, the values for the Potency in experiment [7], in experiment [8] and in [9] were 22.4 µM (active), 12.6 µM (active) and 22.4 µM (active), respectively. Besides, the max response in [11] was 0.865%. For the same molecule, in experiment [13], the Potency result was “inactive”.

With `O=c1cc(-c2ccc(O)c(O)c2)oc2cc(O[C@@H]3O[C@@H](CO)[C@@H](O)[C@@H](O)[C@H]3O)cc(O)c12`, the Potency in experiment [2] is more than 46 µM; in [3] it was more than 46 µM; in experiment [16] it was 7.94 µM (active); in experiment [8], 3.98 µM (active); in [9], 3.55 µM (active); in experiment [19] it was 3.98 µM (active). Also, the molecule was called inactive in [17], in [5], in experiment [6], in [10], in experiment [12] and in experiment [14]. The Potency entry in experiment [7], in [18] and in experiment [13] was “inactive” in each case. Moreover, the max response in experiment [11] is 0.762%.

For `O=C(/C=C/c1ccc(O)c(O)c1)OC1[C@H](O)CC(O)(C(=O)O)C[C@@H]1O` (some centres not stated), the outcome in [20], in [17], in experiment [6], in [10], in experiment [12] and in [14] was inactive. The result in [15] was inactive. The Potency entry in experiment [7], in [8], in experiment [9], in experiment [19] and in experiment [13] was “inactive” throughout. Further, the max response in experiment [11] was -1.19%.

As to `COc1ccccc1/C=C/C=O`, the molecule was classed as inactive in [5], in experiment [6], in [10], in [12], in experiment [14] and in experiment [15]. Further, the Potency result in experiment [7], in experiment [18], in experiment [8] and in experiment [13] was “inactive” in each case. For the same molecule, the Potency in experiment [19] is 25.1 µM (active). Also, the max response in experiment [11] is -3.3%.

For the molecule `c1ccc(Nc2nc(-c3ccoc3)nc3ccccc23)cc1`, the molecule was called inactive in experiment [1]. Further, the Potency in experiment [2] and in experiment [3] was more than 46 µM in each case. Also, in experiment [16], the Potency entry is “inactive”.

As to `CCCCCCCC/C=C/CCCCCCCC(=O)O`, the result in experiment [5], in [10], in [12], in [14] and in [15] was inactive. In addition, the Potency result in experiment [18] and in experiment [13] was “inactive” in each case. In addition, the Potency was 14.1 µM (active) in experiment [8] and 3.55 µM (active) in experiment [9]. Further, the max response in experiment [11] was -3.39%.

Turning to `CCCCCC(=O)O`, the outcome in experiment [5], in [6], in experiment [10], in [12], in experiment [14] and in [15] was inactive. Also, the Potency entry in [7], in experiment [18], in experiment [8], in [9] and in experiment [19] was “inactive” throughout. The max response in experiment [11] was -1.64%.
